# In PubChem BioAssay (Tox21):
# Values without a mark were called inactive. Results filed as inconclusive are left out. Where a call stands in place of a potency, no number is given. Calls of active or inactive are those of the source. Unless noted, the call rests on the fitted dose curve; in most records, active means well fitted curve in the direction sought with a large enough effect in the repeat runs; inconclusive means weak or mixed curves; inactive means no such curve, though single readings can be large; an effect the other way counts as inactive or inconclusive.
# Key:
# [1] = qHTS assay for small molecule agonists of the p53 signaling pathway (AID 651631; calls by dose curve; further: nearly all actives have a fitted effect of over 15% in size)
# Method in brief: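 HCT-116 p53RE-bla reporter line, 16 h compound treatment at 37 °C, then fluorescence after 2 h with B/G FRET substrate.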
# [2] = qHTS assay for small molecules that induce genotoxicity in human embryonic kidney cells expressing luciferase-tagged ATAD5 (AID 651632); further: nearly all actives have a fitted effect of over 15% in size; further: potency means the concentration at half of the fitted maximal effect
# Method in brief: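 A rise in luciferase signal from ATAD5-tagged HEK293T cells marks genetic stress. Cells were exposed to compounds for 16 hr at 37C, 5% CO2, then luciferase was quantified after a 30 min room-temperature incubation with Amplite.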
# [3] = qHTS assay for small molecule agonists of the p53 signaling pathway - cell viability (AID 651633; calls by dose curve;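 further: p53RE-bla HCT reporter cells with a stable beta-lactamase p53 reporter; series mostly up to about 83 µM; nearly all actives have a fitted effect of over 30% in size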)
# Method in brief: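 p53RE-bla cells, seeded at 4,000 per well and rested 5 h at 37 C/5% CO2, received compounds in DMSO for 16 h at 37 C. CellTiter-Glo was then added, and luminescence was read after 30 min at room temperature to gauge cytotoxicity.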
# [4] = qHTS assay for small molecules that induce genotoxicity in human embryonic kidney cells expressing luciferase-tagged ATAD5 - cell viability (AID 651634; calls by dose curve; further: nearly all actives have a fitted effect of over 25% in size)
# Method in brief: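 Cytotoxicity counter-readout: after 15.5 hr compound treatment at 37C, live-cell protease activity in ATAD5-luciferase HEK293T cells measured by CellTiter-Fluor fluorescence, 30 min development at 37C.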
# [5] = qHTS assay to test for compound auto fluorescence at 590 nm (red) in HepG2 cells (AID 720674)
# Method in brief: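 Intrinsic compound fluorescence in the red window (Ex/Em 540/590 nm) is measured in attached HepG2 cells exposed for 1 hr, DMSO vehicle as baseline, benchmarked to Rose Bengal sodium.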
# [6] = qHTS assay to test for compound auto fluorescence at 535 nm (green) in HepG2 cells (AID 720675)
# [7] = qHTS assay to test for compound auto fluorescence at 460 nm (blue) in HEK293 cells (AID 720678)
# Method in brief: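 Auto fluorescence in the blue band was quantified as triamterene equivalency. HEK293 cells were seeded at 2,000/well, dosed after a 4-5 hr attachment, and kept overnight at 37C before the 405/460 nm reading.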
# [8] = qHTS assay to test for compound auto fluorescence at 590 nm (red) in HEK293 cells (AID 720679)
# Method in brief: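 Autofluorescence equivalency to Rose Bengal sodium, 540/590nm, in HEK293 cells exposed overnight to 23 nL compound per well.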
# [9] = qHTS assay to test for compound auto fluorescence at 535 nm (green) in HEK293 cells (AID 720680)
# [10] = qHTS assay to test for compound auto fluorescence at 460 nm (blue) in HEK293 cell free culture (AID 720681)
# Method in brief: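 Test compounds were pinned into cell-free culture medium (DMEM with 10% FBS) and fluorescence was read directly at Ex/Em 405/460 nm. Signals were expressed as fluorescence equivalents of triamterene, with DMSO vehicle as control.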
# [11] = qHTS assay to test for compound auto fluorescence at 535 nm (green) in HEK293 cell free culture (AID 720682)
# Method in brief: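 Steps: dispense DMEM/10% FBS into empty wells; pin in compound or DMSO; measure fluorescence at 485/535 nm. Values are fluorescein equivalents.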
# [12] = qHTS assay to test for compound auto fluorescence at 590 nm (red) in HEK293 cell free culture (AID 720683)
# Method in brief: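 Tox21 10K library compounds were pinned into cell-free DMEM with 10% FBS and fluorescence was read at excitation 540 nm. Activity is expressed as Rose Bengal sodium equivalency.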
# [13] = qHTS assay to test for compound auto fluorescence at 460 nm (blue) in HepG2 cell free culture (AID 720685)
# Method in brief: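 Cell-free plates of MEM plus 10% FBS received 23 nL compound or DMSO vehicle; blue-channel (405/460 nm) intensity scored against triamterene as reference fluorophore.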
# [14] = qHTS assay to test for compound auto fluorescence at 535 nm (green) in HepG2 cell free culture (AID 720686)
# [15] = qHTS assay to test for compound auto fluorescence at 460 nm (blue) in HepG2 cells (AID 720687)
# Method in brief: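 Cells (2,000/well in MEM with 10% FBS) attached overnight at 37 C, then were exposed to compound or DMSO for 1 hr at 37 C, 5% CO2. Fluorescence read at Ex/Em 405/460 nm, expressed as triamterene-equivalent signal.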
# [16] = qHTS assay for small molecule disruptors of the mitochondrial membrane potential - cell viability (AID 720634; calls by dose curve;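 further: human HepG2 liver cancer cells; series mostly up to about 83 µM; nearly all actives have a fitted effect of over 20% in size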)
# Method in brief: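 Cytotoxicity was quantified from ATP content by CellTiter-Glo luminescence in the same wells as the MMP dye read-out. HepG2 (2,000 cells/well) were plated overnight and exposed to compounds for 1 hr at 37 C.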
# [17] = qHTS assay to test for compound auto fluorescence at 590 nm (red) in HepG2 cell free culture (AID 720684)
# Method in brief: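 Ex 540 / Em 590 nm read of compound in cell-free MEM (10% FBS). Rose Bengal sodium reference.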
# [18] = biological target: Glucocorticoid receptor (Homo sapiens) (UniProt P04150); experiment: qHTS assay to identify small molecule agonists of the glucocorticoid receptor (GR) signaling pathway (AID 720691; active means well fitted activation curve with a large enough effect in the signal ratio in the repeat runs, not every such curve was filed as active; the % refers to the signal ratio)
# Method in brief: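 Agonist-mode qHTS in HeLa cells stably expressing a glucocorticoid-response-element beta-lactamase reporter. Fluorescence intensity read with FRET substrate (2 h, room temperature) after 18 h compound treatment at 37 C.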
# [19] = qHTS assay for small molecule disruptors of the mitochondrial membrane potential (AID 720635)
# Method in brief: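 HepG2 cells (2,000/well) attached overnight at 37C, then took compound for 1 hr at 37C, 5% CO2. Mito-MPS dye was added for 30 min; fluorescence was read at 490/535 nm (monomers) and 540/590 nm (aggregates).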
# [20] = biological target: Glucocorticoid receptor (Homo sapiens) (UniProt P04150); experiment: qHTS assay to identify small molecule antagonists of the glucocorticoid receptor (GR) signaling pathway (AID 720692; active means well fitted inhibition curve with a large enough effect in the signal ratio in the repeat runs, not every such curve was filed as active; the % refers to the signal ratio)
# Method in brief: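 Inhibition of dexamethasone-driven (5 nM final) beta-lactamase expression was measured in GRE-reporter HeLa cells over 18 h at 37C. Fluorescence was read after 2 h with the B/G FRET substrate at room temperature.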
# Chain of Glucocorticoid receptor (Homo sapiens) (P04150 whole entry, looked up): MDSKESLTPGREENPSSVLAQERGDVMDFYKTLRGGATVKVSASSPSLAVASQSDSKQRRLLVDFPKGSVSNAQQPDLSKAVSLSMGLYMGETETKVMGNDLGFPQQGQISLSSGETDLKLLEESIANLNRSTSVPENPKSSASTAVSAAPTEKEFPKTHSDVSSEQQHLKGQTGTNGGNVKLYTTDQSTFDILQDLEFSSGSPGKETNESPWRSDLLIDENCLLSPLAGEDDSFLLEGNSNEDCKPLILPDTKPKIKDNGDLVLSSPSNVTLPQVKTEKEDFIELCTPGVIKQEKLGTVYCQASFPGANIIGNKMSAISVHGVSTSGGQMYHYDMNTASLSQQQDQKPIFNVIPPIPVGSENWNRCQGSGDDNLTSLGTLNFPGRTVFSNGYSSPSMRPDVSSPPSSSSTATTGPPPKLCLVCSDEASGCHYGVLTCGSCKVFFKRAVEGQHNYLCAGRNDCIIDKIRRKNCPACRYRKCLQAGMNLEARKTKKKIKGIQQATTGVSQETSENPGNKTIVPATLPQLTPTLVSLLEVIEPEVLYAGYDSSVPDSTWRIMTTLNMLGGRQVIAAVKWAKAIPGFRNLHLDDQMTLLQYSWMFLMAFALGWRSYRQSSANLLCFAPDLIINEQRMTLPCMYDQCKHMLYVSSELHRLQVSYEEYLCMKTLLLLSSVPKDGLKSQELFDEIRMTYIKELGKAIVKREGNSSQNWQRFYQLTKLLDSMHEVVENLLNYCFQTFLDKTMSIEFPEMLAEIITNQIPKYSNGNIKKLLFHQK
smiles,measurement,setting,value
CCc1ccc2c(c1)C(=O)c1ccccc1C2=O,Potency,[1],inactive
same,Potency,[2],12.2 µM (active)
same,Potency,[3],inactive
same,Potency,[4],inactive
same,outcome,[5],inactive
same,outcome,[6],inactive
same,Potency,[7],inactive
same,outcome,[8],inactive
same,outcome,[9],inactive
same,Potency,[10],inactive
same,outcome,[11],inactive
same,outcome,[12],inactive
same,outcome,[13],inactive
same,outcome,[14],inactive
same,outcome,[15],inactive
CCCCCCCCS,Potency,[1],inactive
same,Potency,[2],inactive
same,Potency,[4],inactive
same,Potency,[16],inactive
same,outcome,[5],inactive
same,outcome,[6],inactive
same,Potency,[7],inactive
same,outcome,[8],inactive
same,outcome,[9],inactive
same,Potency,[10],inactive
same,outcome,[11],inactive
same,outcome,[12],inactive
same,outcome,[13],inactive
same,outcome,[14],inactive
same,outcome,[15],inactive
O=C(O)c1ccc2cc(O)ccc2c1,Potency,[1],inactive
same,Potency,[2],inactive
same,Potency,[4],inactive
same,Potency,[16],inactive
same,outcome,[5],inactive
same,outcome,[6],inactive
same,Potency,[7],inactive
same,outcome,[8],inactive
same,outcome,[9],inactive
same,Potency,[10],inactive
same,outcome,[11],inactive
same,outcome,[12],inactive
same,outcome,[17],inactive
same,outcome,[13],inactive
same,outcome,[14],inactive
same,outcome,[15],inactive
same,Potency,[18],inactive
CCOc1ccccc1O,Potency,[1],inactive
same,Potency,[2],inactive
same,Potency,[4],inactive
same,Potency,[16],inactive
same,Potency,[19],inactive
same,outcome,[5],inactive
same,outcome,[6],inactive
same,Potency,[7],inactive
same,outcome,[8],inactive
same,outcome,[9],inactive
same,Potency,[10],inactive
same,outcome,[11],inactive
same,outcome,[12],inactive
same,outcome,[17],inactive
same,outcome,[13],inactive
same,outcome,[14],inactive
same,outcome,[15],inactive
CCOC(OCC)OCC,Potency,[1],inactive
same,Potency,[2],inactive
same,Potency,[4],inactive
same,Potency,[16],inactive
same,Potency,[19],inactive
same,outcome,[5],inactive
same,outcome,[6],inactive
same,Potency,[7],inactive
same,outcome,[8],inactive
same,outcome,[9],inactive
same,Potency,[10],inactive
same,outcome,[11],inactive
same,outcome,[17],inactive
same,outcome,[13],inactive
same,outcome,[14],inactive
same,outcome,[15],inactive
same,Potency,[18],inactive
same,Potency,[20],inactive
CCOc1cc(OCC)c(C(C)=O)cc1OCC,Potency,[1],inactive
same,Potency,[2],inactive
same,Potency,[3],inactive
same,outcome,[5],inactive
same,outcome,[6],inactive
same,Potency,[7],inactive
same,outcome,[8],inactive
same,outcome,[9],inactive
same,Potency,[10],inactive
same,outcome,[11],inactive
same,outcome,[12],inactive
same,outcome,[17],inactive
same,outcome,[13],inactive
same,outcome,[14],inactive
same,outcome,[15],inactive
same,Potency,[18],inactive
COC(=O)C(C)(C)C,Potency,[1],inactive
same,Potency,[2],inactive
same,Potency,[4],inactive
same,Potency,[16],inactive
same,Potency,[19],inactive
same,outcome,[5],inactive
same,outcome,[6],inactive
same,Potency,[7],inactive
same,outcome,[8],inactive
same,outcome,[9],inactive
same,Potency,[10],inactive
same,outcome,[11],inactive
same,outcome,[17],inactive
same,outcome,[13],inactive
same,outcome,[14],inactive
same,outcome,[15],inactive
same,Potency,[18],inactive
same,Potency,[20],inactive
CCCCCCCCCCCCCCCCCCCl,activation,[1],-2.7% [at 8.3 µM]
same,activation,[2],2.16% [at 8.08 µM]
same,"activity, negative = cytotoxicity",[4],-17.2% [at 8.08 µM]
same,"ratio activity, negative = MMP loss",[19],-5.25% [at 8.08 µM]
same,"fluorescence, relative to Rose Bengal",[5],-0.0738% [at 3.72 µM]
same,"fluorescence, % of fluorescein control",[6],0.0105% [at 3.72 µM]
same,"fluorescence, % of triamterene",[7],0.0349% [at 3.72 µM]
same,"fluorescence, % of fluorescent control",[8],-0.145% [at 3.72 µM]
same,"fluorescence, % of fluorescein",[9],-0.0209% [at 3.72 µM]
same,"fluorescence, % of fluorescent control",[10],-0.0234% [at 3.72 µM]
same,activity change,[11],0.0076% [at 3.72 µM]
same,"fluorescence, % of Rose Bengal",[17],-0.217% [at 3.72 µM]
same,"fluorescence, % of fluorescein control",[14],0.0829% [at 3.72 µM]
same,"fluorescence, % of fluorescent control",[15],-0.0032% [at 3.72 µM]
